Screens deposited in PubChem by several laboratories.
This is one part of a sample in which hits are shown more often than they occur.
Ecoli WT expand: growth inhibitors of wild-type E. coli, primary screen, strain BW25113, expanded library, OD600; OD600 absorbance; growth inhibition, % at 100 µM; 98,000 compounds, 0.15% hits; AID 710, 2007;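 active means growth inhibition above about 50% at one test dose, limit read from the data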;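 further: growth measured after 20 h incubation at 37 °C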
Cav32 inh: Cav3.2 calcium influx blockers – cell-based, Fluo-4 calcium fluorescence, FDSS, MLSMR library, primary screen | 100,000 compounds, 4% hits | Cav3.2-expressing cells; active compounds read low | Voltage-dependent T-type calcium channel subunit alpha-1H (Homo sapiens), O95180 | B-score at 10 µM;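 active means single-dose well whose peak fluorescence ratio is a statistical outlier from its plate by either plate-standardised score or position-corrected B-score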
CD11b adhes enh: enhancers of CD11b/CD18 adhesion to fibrinogen, primary screen, K562 cells, luminescence. Integrin beta-2 (Homo sapiens) + Integrin alpha-M (Homo sapiens), P05107+P11215. ATPlite luminescence. activation, % at 10 µM. 93,000 compounds, 0.07% hits. AID 1499, 2009;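 active means 10 µM primary screen giving 50% or more activity, confirmed by 40% or more on retest at that dose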
Target sequence (P05107 whole entry, looked up, other chains not shown): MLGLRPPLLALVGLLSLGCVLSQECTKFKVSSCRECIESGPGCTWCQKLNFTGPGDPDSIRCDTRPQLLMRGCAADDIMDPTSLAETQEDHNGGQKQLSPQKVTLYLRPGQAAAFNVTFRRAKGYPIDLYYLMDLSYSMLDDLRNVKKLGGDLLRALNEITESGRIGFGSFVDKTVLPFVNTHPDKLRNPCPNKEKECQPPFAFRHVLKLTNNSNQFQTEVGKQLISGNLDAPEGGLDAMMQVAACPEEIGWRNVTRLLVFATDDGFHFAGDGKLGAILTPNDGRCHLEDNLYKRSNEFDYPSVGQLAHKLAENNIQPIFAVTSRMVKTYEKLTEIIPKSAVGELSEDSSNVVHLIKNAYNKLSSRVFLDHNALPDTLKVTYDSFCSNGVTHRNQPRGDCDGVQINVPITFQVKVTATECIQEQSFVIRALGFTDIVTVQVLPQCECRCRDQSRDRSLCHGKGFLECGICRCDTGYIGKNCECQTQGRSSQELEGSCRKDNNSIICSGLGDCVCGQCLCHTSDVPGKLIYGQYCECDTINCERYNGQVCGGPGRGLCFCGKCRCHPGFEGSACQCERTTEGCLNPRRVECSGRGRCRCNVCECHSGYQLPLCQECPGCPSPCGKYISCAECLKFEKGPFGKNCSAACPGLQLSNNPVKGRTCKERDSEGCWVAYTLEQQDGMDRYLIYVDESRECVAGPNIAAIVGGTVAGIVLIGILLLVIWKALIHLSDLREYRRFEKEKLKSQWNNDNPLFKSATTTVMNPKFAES
CD11b adhes inh: inhibitors of CD11b/CD18 adhesion to fibrinogen, primary screen, K562 cells, luminescence; 93,000 compounds, 0.54% hits; AID 1497, 2009; inhibition, % at 10 µM; Integrin beta-2 (Homo sapiens) + Integrin alpha-M (Homo sapiens), P05107+P11215; ATPlite luminescence; Mn2+ added to activate the integrin;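 active means primary inhibition of 50% or more at 10 µM, then 40% or more on retest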
The depositor's hits bear a star; nt = no result shown.

SMILES | Ecoli WT expand | Cav32 inh | CD11b adhes enh | CD11b adhes inh
Cc1ccc(S(=O)(=O)NC(=O)c2ccc(Br)o2)cc1 | nt | 0.25 | nt | nt
O=C1CCCC2=C1C(O)(C(F)(F)F)C(=O)N2Cc1ccccc1 (centres undefined) | 3 | 0.045 | nt | nt
COc1ccc(-c2oc(NC(=O)c3ccc(C)cc3)c(C#N)c2-c2ccc(OC)cc2)cc1 | -16 | -3.6* | -2 | 6
Cc1nn(-c2c(Cl)cc(Cl)cc2Cl)c(=O)c2ccccc12 | 4 | -5* | 1 | 0
COC(=O)C[C@H]1c2cc(F)ccc2S(=O)(=O)N1c1ccc(N(C)C)cc1 | nt | 1.5 | nt | nt
CCCCOc1ccc(N2C(=O)CC(NCCc3ccc(S(N)(=O)=O)cc3)C2=O)cc1 (centres undefined) | -1 | -0.3 | -2 | -2
O=[N+]([O-])c1cc(S(=O)(=O)Nc2ccccc2)ccc1-n1nnc2ccccc21 | 14 | -6.3* | -1 | 7
COC(=O)c1ccc2c(c1)C(C)(C)C(/C=C/c1ccc(OC)c(OC)c1OC)=[N+]2C | 14 | -2.3 | -7 | 107*
COc1ccc(S(=O)(=O)N2CCN(CC(=O)Nc3ccc(F)c(F)c3)CC2)cc1 | 9 | -4.9* | -4 | -18
COc1ccc(S(=O)(=O)Nc2ccc(S(=O)(=O)Nc3ccc(F)cc3)cc2)cc1C | nt | -6.8* | nt | nt
Cc1ccc(Nc2nc(N)nc(CN3CCN(c4ccccc4F)CC3)n2)cc1 | 2 | -5.3* | -4 | 9
O=C(Cn1nnc(-c2cccs2)n1)N1c2ccccc2Sc2ccc(C(F)(F)F)cc21 | nt | -5.4* | nt | nt
Cc1ccc(C)c(N(CC(=O)NC2CCCC2)C(=O)c2cc3cc4cc(C)ccc4nc3s2)c1 | -13 | -1.6 | 16 | -4
COc1cc2c(cc1OC)-c1nnc(-c3ccco3)n1C1(CCCC1)C2 | nt | 0.78 | nt | nt
O=C(NNC(=O)c1ccccc1F)c1cccc(Cl)c1 | -1 | 0.33 | nt | nt
CCCC(CCC)C(=O)Nc1cccc(C(=O)O)c1 | 4 | 0.14 | 0 | -6
O=C(NCc1ccccc1)c1sc(=S)n2c1[nH]c(=O)c1ccccc12 | 4 | -3.5 | -7 | 103*
CCN(C(=O)COc1cc(=O)n(CC)c2ccccc12)c1cc(Cl)ccc1OC | 0 | -5.5* | 6 | 12
Cc1cccc(N(CC(=O)NC2CCCC2)C(=O)c2cc3cc4cccc(C)c4nc3s2)c1C | -9 | -3.3* | nt | nt
CCCOc1cccc(NC(=O)c2c(-c3ccccc3)noc2C)c1 | 0 | -4.9* | 8 | -10
O=C(NC(=S)NNC(=O)c1ccccc1[N+](=O)[O-])c1ccccc1 | nt | -8.4* | nt | nt
O=C(CC12CC3CC(CC(C3)C1)C2)NCO | -3 | 0.063 | -1 | 10
CC(C)(C)[C@@H]1C=C(C(=O)N2CCN(Cc3ccc4c(c3)OCO4)CC2)O[C@H](OCc2ccc(CO)cc2)C1 | nt | -0.75 | nt | nt
C=CCn1c(CSCc2ccc(Cl)cc2)nnc1SCC(=O)NCc1ccccc1 | -15 | -6.6* | -5 | 12
CC(NC(=O)CCC1COc2ccccc2O1)c1ccccc1 (centres undefined) | 14 | 1.3 | -5 | 9
SMILES | Ecoli WT expand | Cav32 inh | CD11b adhes enh | CD11b adhes inh
CN(C)CCNC(=O)c1c(CSc2ccccc2)noc1C(=O)NCc1ccccc1 | nt | 0.063 | nt | nt
O=Cc1ccc(Oc2cc(-c3ccccc3)nc(-c3ccccc3)n2)cc1 | nt | nt | 9 | 15
O=C(CSc1nnc(C2CC2)n1Cc1ccccc1)c1cc2ccccc2o1 | -6 | -2.8 | 3 | 10
COC(=O)c1sccc1OC(C)C(C)=O (centres undefined) | -5 | -0.24 | -6 | -12
Cc1ccccc1CN1CCN(CC(=O)NCCCN2CCN(c3ccc(F)cc3)CC2)C1=O | 7 | 0.44 | nt | nt
CC(C)Oc1ccc(Cc2cnc(N)nc2N)cc1 | 71* | 0.53 | -2 | -3
CC(=O)Nc1sc2c(c1C(c1ccc(Cl)cc1)N1CCOCC1)CCCC2 (centres undefined) | 5 | nt | -3 | 7
COc1ccc(N(CC(=O)NCCSCc2c(F)cccc2Cl)S(C)(=O)=O)cc1OC | 3 | 0.53 | -2 | -16
Cc1ccc(NC(=S)NCCC(c2ccccc2)c2ccccc2)c(C)c1 | -27 | -3.2 | 2 | 10
CCOc1ccc(N(CC(=O)Nc2ccc(C)c(C)c2)S(=O)(=O)c2c(C)noc2C)cc1 | -18 | -4.9* | nt | nt
O=C(CN1CCCCC1)Nc1ccc(S(=O)(=O)N2CCCCCC2)cc1 | 9 | 0.62 | -1 | 14
Cc1cc(Cl)ccc1Oc1nccc(N(C)C)c1C#N | -2 | -0.1 | nt | nt
Cn1cc(CC(=O)Nc2cccc(C#N)c2)c2ccccc21 | 0 | -4.2* | -1 | 4
CC(C)(C)c1ccc(CN2C3=NCCCN3c3ccccc32)cc1 | nt | -6.3* | nt | nt
NC(=O)C1=C[C@@H](c2ccc(Br)cc2)C[C@@H](OCCCCO)O1 | nt | 0.42 | nt | nt
Cc1ccc2[nH]c(=O)c(CN(CCO)Cc3nnnn3CCc3ccccc3)cc2c1 | 5 | 0.48 | -1 | 1
O=S1(=O)C=CC(Nc2ccccc2)C1 (centres undefined) | -2 | 0.2 | nt | nt
CCc1cccc(NC(=O)Cc2cn(C)c3ccccc23)c1 | -8 | -7.7* | -4 | -5
O=C(CCNc1ccc(Cl)c(C(F)(F)F)c1)c1ccco1 | 13 | -5.1* | -2 | -15
COc1ccccc1N1CCN(c2cc(=O)n(Cc3ccc(F)cc3)c(=O)[nH]2)CC1 | -7 | -6.1* | nt | nt
CCOC(=O)c1ccccc1NC1c2ccccc2C(=O)N1C1CCN(C(=O)OCC)CC1 (centres undefined) | -18 | -5.8* | 1 | 5
CCCCCn1c(SCc2ccncc2)nc2cc(C(=O)NCc3ccco3)ccc2c1=O | -24 | -4.2* | nt | nt
COc1ccc(-c2nnc(SC(C)C(=O)NCc3ccc4c(c3)OCO4)n2Cc2ccco2)cc1 (centres undefined) | -5 | -5.3* | -1 | -24
COc1ccccc1N1CCN(CC(O)c2ccc3cc[nH]c3c2)CC1 (centres undefined) | 6 | -5.6* | 24 | -18
Cc1oc(-c2ccc(Cl)cc2)nc1CN1CCCC(C(=O)NCc2ccccn2)C1 (centres undefined) | -8 | 0.7 | -3 | -6
SMILES | Ecoli WT expand | Cav32 inh | CD11b adhes enh | CD11b adhes inh
O=C(N(Cc1ccccc1)c1ccccn1)C12CC3CC(CC(C3)C1)C2 | 2 | -3.6* | 0 | 7
CC1(c2nnc(-c3cccc(Cl)c3)o2)CC(c2ccc(Br)cc2)=NO1 (centres undefined) | nt | -0.75 | nt | nt
O=C(Nc1ccc(Cl)c(Cl)c1)N1CC=CCC1 | -6 | -0.29 | -4 | 4
Cc1ccc(S(=O)(=O)Cn2nnnc2C(CC(C)C)N2CCN(c3ccc(F)cc3)CC2)cc1 (centres undefined) | 1 | -1.3 | 15 | -25
CCOC(=O)c1c(C)[nH]c(C(=O)Cn2nnc(-c3ccccc3Cl)n2)c1C | -2 | 0.68 | 1 | -12
O=C(NC(CSCc1ccccc1)C(=O)N/N=C/c1ccc(O)cc1O)c1ccc([N+](=O)[O-])cc1 (centres undefined) | 12 | -4.7* | 3 | 2
